DT40 TDP1 CPT – qHTS for Inhibitors of human tyrosyl-DNA phosphodiesterase 1 (TDP1): qHTS in cells in presence of CPT; chicken DT40 Tdp1-/-;hTDP1 cells + 20 nM CPT, ATP luminescence, 48 h; Potency, µM (series often up to 46.2 µM), for inactives: at the highest dose activity change, negative = growth inhibition, hits mostly inhibitors; actives 12% (n = 420,000); note: potency is the fitted concentration of half-maximal effect; % is set by controls: 0 for no effect and ±100 for the full control effect; nearly all actives have a fitted effect of over 55% in size
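Chicken DT40 Tdp1-/- cells stably complemented with human TDP1 were seeded at 400 cells/well in medium containing 20 nM camptothecin, exposed to pin-transferred compounds, and grown at 37 °C for at least 48 hr. Viability was read as ATP luminescence.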
TDP1 inh – qHTS Assay for Inhibitors of Tyrosyl-DNA Phosphodiesterase (TDP1) | Tyrosyl-DNA phosphodiesterase 1 (Homo sapiens), Q9NUW8 | recombinant TDP1, AlphaScreen DNA substrate cleavage | Potency, µM (highest dose often 130 µM), for inactives: at the highest dose activity change, negative = inhibition, actives largely listed as inhibitors | actives 0.28% (n = 350,000); note: potency is the fitted concentration of half-maximal effect; % is set by controls: 0 for no effect and ±100 for the full control effect; nearly all actives have a fitted effect of over 40% in size
Target sequence (Q9NUW8 whole entry, looked up): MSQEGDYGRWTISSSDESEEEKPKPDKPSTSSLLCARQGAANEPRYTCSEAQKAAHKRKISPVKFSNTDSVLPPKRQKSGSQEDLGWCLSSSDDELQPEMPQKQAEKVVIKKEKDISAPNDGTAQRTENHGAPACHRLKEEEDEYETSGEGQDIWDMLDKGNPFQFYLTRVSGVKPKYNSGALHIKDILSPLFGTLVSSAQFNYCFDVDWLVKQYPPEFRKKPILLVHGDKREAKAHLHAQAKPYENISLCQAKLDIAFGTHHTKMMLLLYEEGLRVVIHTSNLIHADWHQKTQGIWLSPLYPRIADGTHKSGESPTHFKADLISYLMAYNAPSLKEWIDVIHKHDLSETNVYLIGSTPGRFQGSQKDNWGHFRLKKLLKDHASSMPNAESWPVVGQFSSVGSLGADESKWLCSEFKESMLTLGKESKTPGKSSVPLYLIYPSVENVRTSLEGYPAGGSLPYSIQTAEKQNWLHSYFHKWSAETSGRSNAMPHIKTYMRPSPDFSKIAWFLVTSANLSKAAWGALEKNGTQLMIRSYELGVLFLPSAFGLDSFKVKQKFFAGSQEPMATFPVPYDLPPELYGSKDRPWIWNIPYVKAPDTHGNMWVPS
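Enzyme-compound mixtures sat 15 min at room temperature, followed by a 5 min reaction with 15 nM final substrate and 10 min with AlphaScreen beads. Recombinant human Tdp1 was used at 1 nM final.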
HepG2 tox – qHTS for Inhibitors of TGF-b: Cytotox Counterscreen. Potency, µM (doses to about 46.1 µM), inactives show at the top dose activity change, negative = cytotoxicity, hits mostly cytotoxic. actives 0.76% (n = 410,000). AID 588856, 2011. HepG2 CAGA-GFP viability, ATP luminescence, 18 h; note: potency is the fitted concentration of half-maximal effect
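CellTiter-Glo luminescence gave cytotoxicity after 18 hours at 37 degrees C. The cells were HepG2 CAGA-GFP in 1% FBS DMEM, stimulated with 500 pg/mL TGF-beta after compound addition. %Activity was normalised to no-cell wells (complete cell-killing) and DMSO (no toxicity), and curves were fitted and classified.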
IL-1B inflam inh – qHTS for Inhibitors of Inflammasome Signaling: IL-1-beta AlphaLISA Primary Screen; THP-1 LPS/ATP IL-1B secretion, AlphaLISA, 16 h; active compounds read low; activity change, % at 57.5 µM; actives 4.7% (n = 360,000); AID 743279, 2014; in the data active = activity change below about -50%; inconclusive = mostly about -30% to -49%; note: % is set by controls: 0 for no effect and ±100 for the full control effect
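THP-1 cells pretreated 1 hr with compounds (up to 57.5 uM final), then stimulated with LPS (250 ng/mL final) plus ATP (1.25 mM final); secreted IL-1B measured by AlphaLISA after 16 hr, decreased signal indicating inhibition.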
DT40 TDP1 no CPT – qHTS for Inhibitors of human tyrosyl-DNA phosphodiesterase 1 (TDP1): qHTS in cells in absence of CPT; actives 15% (n = 420,000); AID 686978, 2013; DT40 Tdp1-/- hTDP1 cells, no CPT, ATP luminescence, 48 h; Potency, µM (doses to about 46.2 µM), without a hit: at the highest dose activity change, negative = growth inhibition, actives largely listed as inhibitors; note: potency is the fitted concentration of half-maximal effect; % is set by controls: 0 for no effect and ±100 for the full control effect; nearly all actives have a fitted effect of over 55% in size
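Compound effects on proliferation are scored in DT40 Tdp1-/-;hTDP1 cells in the absence of CPT. ATP levels (CellTiter-Glo luminescence) are recorded after a ≥48 hr, 37 °C incubation.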
TGFb SMAD3 inh – qHTS for Inhibitors of TGF-b. HepG2 CAGA-GFP TGF-b/SMAD3 reporter, GFP fluorescence, 18 h; TGF-beta stimulated, 500 pg/mL final. Potency, µM (titrated, usually from 46.1 µM), for inactives: at the highest dose activity, negative = inhibition, actives largely listed as inhibitors. actives 1.2% (n = 410,000); note: potency is the fitted concentration of half-maximal effect; % is set by controls: 0 for no effect and ±100 for the full control effect; nearly all actives have a fitted effect of over 65% in size
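Read-out: total well GFP (ex488/em500-530) summed from mean per-cell fluorescence. Cells: HEPG2 CAGA-GFP, 1% FBS DMEM, 18 h at 37 degrees C with 500 pg/mL final TGF-beta. Unstimulated wells served as the full-inhibition control; stimulated DMSO wells = 0%.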
The depositor's hits bear a star; [ ] = another dose, or the depositor's remark. Rows were chosen to be rich in hits. Some 19% of all compounds tested hit in one or more screens of this group. Unless noted, calls come from the whole dose curve; as a rule, active = well fitted curve in the direction sought with a large enough effect; inconclusive = small, poorly fitted or top-dose-only effect, or another doubt; inactive = no such curve, though single readings can be large; an effect the other way counts as inactive or inconclusive.

Screening O=[N+]([O-])c1ccc(CSc2ccc(S(=O)(=O)N3CCCC3)cn2)cc1 returned DT40 TDP1 CPT inconclusive, HepG2 tox 3.9%, IL-1B inflam inh 0.0, DT40 TDP1 no CPT 23.1µM* and TGFb SMAD3 inh inconclusive.
`CCN(CC)c1ccc(/C=C2\SC(N)=NC2=O)cc1` gave DT40 TDP1 CPT -1.5%, TDP1 inh 3.2%, HepG2 tox 1.1%, IL-1B inflam inh -8.6, DT40 TDP1 no CPT -19.2% and TGFb SMAD3 inh 18.8%.
For Cn1c(=O)c2c(ncn2CCOC(=O)C(C)(C)Oc2ccc(Cl)cc2)n(C)c1=O the results were DT40 TDP1 CPT -18.5%, TDP1 inh 0.7%, HepG2 tox -9.9%, IL-1B inflam inh -2.7, DT40 TDP1 no CPT inconclusive and TGFb SMAD3 inh -4.9%.
COC(=O)c1cc(NC(=O)CC2SC(=Nc3ccccc3)N(CCc3c[nH]c4ccccc34)C2=O)cc(C(=O)OC)c1 (centres undefined) was read as DT40 TDP1 CPT 16.4µM*, TDP1 inh 5.2%, HepG2 tox -15.6%, IL-1B inflam inh -14.1, DT40 TDP1 no CPT inconclusive and TGFb SMAD3 inh -15.7%.
For COc1ccc(O)c(C(=O)c2cc(C#N)c(=O)n(Cc3ccccc3)c2)c1 the results were DT40 TDP1 CPT inconclusive, TDP1 inh 2.6%, HepG2 tox 4.8%, IL-1B inflam inh -3.0, DT40 TDP1 no CPT inconclusive and TGFb SMAD3 inh inconclusive.
CCOc1ccc(C(=O)NNC(=O)CN2C(=O)C3CC=CCC3C2=O)cc1OC (centres undefined) was read as DT40 TDP1 CPT 5.3%, TDP1 inh -0.3%, HepG2 tox 2.0%, IL-1B inflam inh 2.3, DT40 TDP1 no CPT -8.3% and TGFb SMAD3 inh -2.4%.
`O=C(CCN1CCN(c2ccccc2F)CC1)Nc1cccc(F)c1` gave DT40 TDP1 CPT inconclusive, HepG2 tox -19.5%, IL-1B inflam inh 9.3, DT40 TDP1 no CPT inconclusive and TGFb SMAD3 inh inconclusive.
`COc1ccc(NC(=O)/C(C#N)=C/c2cc(C)n(-c3ccc(N4CCOCC4)c([N+](=O)[O-])c3)c2C)cc1` gave DT40 TDP1 CPT 3.66µM*, TDP1 inh 6.9%, HepG2 tox -1.9%, IL-1B inflam inh -13.1, DT40 TDP1 no CPT 2.31µM* and TGFb SMAD3 inh -13.6%.
Screening Cc1cccc(N2C(=O)C3C4C=CC(C4)C3C2=O)c1 (centres undefined) returned DT40 TDP1 CPT -7.0%, TDP1 inh -4.2%, HepG2 tox -5.0%, IL-1B inflam inh 12.2, DT40 TDP1 no CPT -16.5% and TGFb SMAD3 inh 0.6%.
Screening CC1=C(C(=O)N2CCOCC2)CC(CC(=O)NCCCCc2ccccc2)C(=O)N1Cc1ccc(C(C)(C)C)cc1 (centres undefined) returned DT40 TDP1 CPT 23.1µM*, HepG2 tox -30.6%, IL-1B inflam inh -2.1, DT40 TDP1 no CPT 16.4µM* and TGFb SMAD3 inh inconclusive.
Screening CC(C)N1C(=O)C(O)(C2COC(C)(C)CC2=O)c2ccccc21 (centres undefined) returned DT40 TDP1 CPT 5.8µM*, TDP1 inh 2.4%, HepG2 tox -17.3%, IL-1B inflam inh -2.9, DT40 TDP1 no CPT 7.31µM* and TGFb SMAD3 inh -3.2%.
Cc1ccc(C(=O)N2CCN(c3ccccc3)CC2)cc1NC(=O)c1nsc2ccccc12 was read as DT40 TDP1 CPT 20.6µM*, TDP1 inh 8.1%, HepG2 tox 10.0%, DT40 TDP1 no CPT inconclusive and TGFb SMAD3 inh -7.5%.
O=C(COC(=O)c1cccc(F)c1)NC(=O)NCc1ccccc1 was read as DT40 TDP1 CPT -9.2%, TDP1 inh -9.5%, HepG2 tox -15.8%, IL-1B inflam inh 13.2, DT40 TDP1 no CPT 16.5% and TGFb SMAD3 inh 0.2%.
`CCOC(=O)Cc1nc2ccccc2[nH]1` gave DT40 TDP1 CPT -16.2%, TDP1 inh 4.1%, HepG2 tox 2.6%, IL-1B inflam inh 40.8, DT40 TDP1 no CPT -23.7% and TGFb SMAD3 inh inconclusive.
CN(C)CCNC(=O)c1cc2c(s1)-c1ccccc1OC2 was read as DT40 TDP1 CPT 16.4µM*, TDP1 inh -3.9%, HepG2 tox 2.8%, IL-1B inflam inh -23.0, DT40 TDP1 no CPT inconclusive and TGFb SMAD3 inh 10.5%.
`Cc1ccc(S(=O)(=O)N(C)C)cc1NC(=S)NC(C)CCC(C)C` (centres undefined) gave DT40 TDP1 CPT 23.1µM*, TDP1 inh -1.9%, HepG2 tox -31.3%, IL-1B inflam inh 18.2, DT40 TDP1 no CPT 20.6µM* and TGFb SMAD3 inh -29.8%.
`COc1ccc(CN2CCC(CO)(Cc3ccccc3C(F)(F)F)CC2)c(F)c1` gave DT40 TDP1 CPT 16.4µM*, TDP1 inh 5.4%, HepG2 tox -74.5%, IL-1B inflam inh inconclusive, DT40 TDP1 no CPT 18.4µM* and TGFb SMAD3 inh inconclusive.
For Cc1cccc(C(=O)Nc2c(C(=O)N3CCN(c4ccc(F)cc4)CC3)oc3ccccc23)c1 the results were DT40 TDP1 CPT inconclusive, TDP1 inh 1.1%, HepG2 tox -13.4%, DT40 TDP1 no CPT inconclusive and TGFb SMAD3 inh -13.7%.
`COc1cc(-c2c(C(=O)c3ccccc3)[nH]c(N)c2C(N)=O)ccc1F` gave DT40 TDP1 CPT inconclusive, IL-1B inflam inh 0.0 and DT40 TDP1 no CPT inconclusive.
`Cc1ccc(C)c(Sc2ccc(NC(=O)CCl)cc2)c1` gave DT40 TDP1 CPT 16.4µM*, TDP1 inh 3.4%, HepG2 tox -119.4%, IL-1B inflam inh -88.2*, DT40 TDP1 no CPT 18.4µM* and TGFb SMAD3 inh inconclusive.
For CC(=O)Nc1cccc(-c2cc(NC(C)=O)c3ncc(-c4ccc(F)cc4)n3c2)c1 the results were DT40 TDP1 CPT inconclusive, HepG2 tox -7.6%, IL-1B inflam inh 22.4, DT40 TDP1 no CPT 14.6µM* and TGFb SMAD3 inh -7.0%.
CC1(C2CC2)NC(=O)N(CC(=O)N2CCN(S(=O)(=O)c3ccc(F)c(F)c3)CC2)C1=O (centres undefined) was read as DT40 TDP1 CPT -11.2%, TDP1 inh -1.3%, HepG2 tox 1.3%, IL-1B inflam inh 12.3, DT40 TDP1 no CPT inconclusive and TGFb SMAD3 inh 7.0%.
`CCOc1ccc(N(C(C)C(=O)NCc2ccco2)S(C)(=O)=O)cc1` (centres undefined) gave DT40 TDP1 CPT -28.3%, TDP1 inh 4.6%, HepG2 tox -0.4%, IL-1B inflam inh 23.2, DT40 TDP1 no CPT -12.7% and TGFb SMAD3 inh 1.3%.
